Source: PubChem (Broad Institute)
Not all results are given here.
aSyn UTR act: Activators via SNCA 5'UTR binding, MLPCN | alpha-synuclein 5'UTR reporter, activators screen | activity score, % (tested at 7.5 µM), hits read low | actives 7.1% (n = 300,000); in the data active = activity score below about -60%
An asterisk follows results filed as active.

Results for O=C(COc1ccc(Cl)cc1Cl)c1ccc[nH]1 ?
aSyn UTR act: -94*

Results for O=C(Nc1nnc(/C=C/c2ccccc2)s1)c1ccco1 ?
aSyn UTR act: -83*

Results for CCc1ccc(OCC(=O)N2CCc3ccccc32)cc1 ?
aSyn UTR act: -190*

Results for COc1ccc(OCCOC(=O)c2cccc(-n3cnnn3)c2)cc1 ?
aSyn UTR act: -81*

How did COc1ccc(N=Cc2cccc(C)c2O)cc1Cl do in these assays?
aSyn UTR act: -138*

How did O=C(c1ccccc1)c1nnc(-c2ccccc2F)o1 do in these assays?
aSyn UTR act: -104*

Results for C/C(=N\OC(=O)c1cccc(C(F)(F)F)c1)c1sc(-c2ccccc2)nc1C ?
aSyn UTR act: -119*

How did COc1ccc2cc(S(=O)(=O)c3ccccc3)c(=O)oc2c1 do in these assays?
aSyn UTR act: -75*

Results for COc1cccc([C@@H]2Oc3ccc(OC)cc3C(=O)[C@H]2O)c1 ?
aSyn UTR act: -138*

What do the screens show for `COc1ccc(C(=O)N=c2sccn2C)cc1`?
aSyn UTR act: -114*

Results for O=C(Nc1ccc(Cl)cc1)OCc1ccccn1 ?
aSyn UTR act: -134*

Results for COc1cccc(-c2nnc(NC(=O)c3cccs3)s2)c1 ?
aSyn UTR act: -119*

How did N#Cc1c(N)nc2c(c1N)CC(COc1ccccc1)O2 (stereo unspecified) do in these assays?
aSyn UTR act: -130*

What do the screens show for `N/C(=N\OC(=O)COc1ccccc1)c1ccccn1`?
aSyn UTR act: -69*

Results for O=C(NCCc1nnc2ccccn12)c1cccs1 ?
aSyn UTR act: -67*

Results for CC(=O)N(C(C)=O)c1ncc2c([nH]c3ccccc32)c1C#N ?
aSyn UTR act: 65

What do the screens show for `CCC(C)c1ccc(OCc2ccc(C(=O)O)o2)cc1` (stereo unspecified)?
aSyn UTR act: -86*

How did COC(=O)c1c(NC(=O)CCl)sc(C(=O)N2CCOCC2)c1C do in these assays?
aSyn UTR act: -83*

What do the screens show for `O=C(Cc1c[nH]c2ccccc12)N1CCc2ccccc21`?
aSyn UTR act: -63*

How did CCSc1nnc(NC(=O)c2ccccc2C)s1 do in these assays?
aSyn UTR act: -117*

What do the screens show for `CN(C)CCCNC(=S)NCC(c1ccc(Cl)cc1Cl)c1c[nH]c2ccccc12` (stereo unspecified)?
aSyn UTR act: 111

What do the screens show for `CCCn1nnnc1SCC(=O)c1ccc2c(c1)OCCO2`?
aSyn UTR act: -83*

What do the screens show for `O=C(O)c1ccccc1N/N=C/c1cc(Br)cc(Br)c1O`?
aSyn UTR act: -111*

How did COc1ccc2c(c1)CC/C(=C\Nc1ccc3c(c1)OCO3)C2=O do in these assays?
aSyn UTR act: -197*

How did CCOc1ccc(NC(=S)NNC(=O)c2cc(Br)ccc2Cl)cc1 do in these assays?
aSyn UTR act: -109*

What do the screens show for `Cc1ccc(-c2csc(N=C(N)N)n2)c(C)c1`?
aSyn UTR act: -94*

How did COc1ccc(CNc2ncccc2[N+](=O)[O-])cc1 do in these assays?
aSyn UTR act: -80*

What do the screens show for `C=CCNc1sc(C(=O)c2ccccc2)c(N)c1C#N`?
aSyn UTR act: 58

What do the screens show for `Cc1cc(C(=O)NCCC2=CCCCC2)c(C)o1`?
aSyn UTR act: -123*

How did Cc1ccc2nc3sc(C(=O)N4CCOCC4)c(N)c3cc2c1 do in these assays?
aSyn UTR act: 100

Results for Cc1ccc2oc(-c3ccc(C)c(NC(=S)NC(=O)c4cccs4)c3)nc2c1 ?
aSyn UTR act: -193*

Results for O=[N+]([O-])c1cc(-c2nnc(-c3ccccc3)o2)ccc1Oc1ccc(Cl)cc1 ?
aSyn UTR act: -95*

How did C[C@@H]1CC=C[C@H]2[C@H]1C(=O)N(Cc1ccccc1)[C@H]2c1ccc(-c2cc3ccccc3s2)cc1F do in these assays?
aSyn UTR act: -138*

What do the screens show for `CNc1cnn(-c2ccc(C)cc2)c(=O)c1Cl`?
aSyn UTR act: -86*

Results for CCCCCCOc1ccc(/C(N)=N/O)cc1 ?
aSyn UTR act: -173*

Results for CCc1ccc(NC(=O)COc2ccc3c(c2)OCO3)cc1 ?
aSyn UTR act: -74*

How did CCN(Cc1ccc(OC)c(F)c1)C(=O)CCl do in these assays?
aSyn UTR act: -74*

What do the screens show for `COc1ccc(C(=O)/C=C2\NCCc3cc(OC)c(OC)cc32)cc1OC`?
aSyn UTR act: 64

How did COc1ccc(NC(=O)CSc2ccc(C)cc2)cc1 do in these assays?
aSyn UTR act: -149*

Results for O=C(Cc1ccccc1)Nc1ccc2c(c1)CCC2 ?
aSyn UTR act: -105*

Results for O=C1C(C=NCc2cccnc2)=C(O)c2ccccc21 ?
aSyn UTR act: -186*

Results for Fc1ccc(CSc2nnc(-c3cccnc3)o2)cc1 ?
aSyn UTR act: -65*

What do the screens show for `Nc1cccc(/C=C/c2ccncc2)c1`?
aSyn UTR act: -68*

Results for COCCCC1CCN(C(=O)c2cc(COc3cc(C)ccc3C)on2)CC1 ?
aSyn UTR act: -180*

How did CCOC(=O)C1(Cc2cccc(OC)c2)CCCN(C(=O)CNC(C)=O)C1 (stereo unspecified) do in these assays?
aSyn UTR act: -115*

What do the screens show for `COc1ccc(S(=O)(=O)N2Cc3ccccc3CC2C(=O)Nc2nccs2)cc1` (stereo unspecified)?
aSyn UTR act: -158*

Results for O=C(Nc1ccc(Cc2ccncc2)cc1)c1ccco1 ?
aSyn UTR act: -75*

Results for CN1CCSc2ccc(C(=O)Nc3cc(F)ccc3F)cc21 ?
aSyn UTR act: -98*

What do the screens show for `CCC(=O)n1nc(-c2ccc(Cl)cc2)nc1NCc1ccccc1`?
aSyn UTR act: -93*

How did CCC1CC(C(=O)Nc2ccccc2)C(=O)O1 (stereo unspecified) do in these assays?
aSyn UTR act: -64*

How did Cc1ccnc(NC(=O)c2cccc3ccccc23)c1 do in these assays?
aSyn UTR act: -63*

How did Nc1nnc(CC(=O)N/N=C/c2cccc(OCCOc3ccccc3)c2)s1 do in these assays?
aSyn UTR act: -120*

How did Cn1nnc2cc(C(=O)Nc3ccc(Cl)cc3)ccc21 do in these assays?
aSyn UTR act: -117*

How did O=C(N/N=C/C(Cl)=C/c1ccccc1)c1ccccn1 do in these assays?
aSyn UTR act: -66*

Results for O=[N+]([O-])c1nn(-c2ccc3c(c2)OCCO3)n(O)c1=NCc1ccc(F)cc1 ?
aSyn UTR act: -124*

What do the screens show for `Cc1ccc(Sc2c(CO)c(-c3ccccc3)nn2C)cc1`?
aSyn UTR act: -86*

What do the screens show for `Cc1ccc(Cl)c2c(N=Nc3ccccc3)c(O)[nH]c12`?
aSyn UTR act: -170*

Results for Cc1cc(C)n(CCc2nc(-c3cc4ccccc4o3)cs2)n1 ?
aSyn UTR act: -112*

Results for O=C(/C=C/c1ccccc1)NCCc1c[nH]c2ccccc12 ?
aSyn UTR act: -111*

How did Cc1[nH]n(C(N)=S)c(=O)c1N=Nc1cccc([N+](=O)[O-])c1C do in these assays?
aSyn UTR act: -164*

Results for O=C(Nc1ccc(N2CCCC2)cc1)c1ccc2ccccc2c1 ?
aSyn UTR act: -143*

What do the screens show for `N/C(=N\OC(=O)COc1ccccc1)c1ccc(Cl)cc1`?
aSyn UTR act: -67*

How did N/C(=N\OC(=O)CC1CCCCC1)c1ccccn1 do in these assays?
aSyn UTR act: -90*

What do the screens show for `CCc1ccc(NC(=O)[C@H](C)NC(=O)C2CCN(C(=O)[C@@H](N)Cc3ccccc3)CC2)cc1`?
aSyn UTR act: -84*

How did O=C(/C=C/c1ccc(O)c([N+](=O)[O-])c1)c1ccc2ccccc2c1 do in these assays?
aSyn UTR act: -124*

How did C(=N\Nc1nncc2ccccc12)/c1ccccn1 do in these assays?
aSyn UTR act: 98
